Screens from PubChem BioAssay.
SW480 rereplic – A quantitative high throughput screen for small molecules that induce DNA re-replication in SW480 colon adenocarcinoma cells; SW480 DNA re-replication, Hoechst DNA content imaging, 48 h; Potency, µM (titrated, usually from 46.1 µM), for the others: at the highest dose re-replication activation, most hits filed as activators; 1.8% of 340,000 active; note: potency is the fitted concentration of half-maximal effect; % of control where 0% means no effect; nearly all actives have a fitted effect of over 55% in size
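Quantitative HTS format with DMSO vehicle controls; 48 hr drug incubation at 37 C, then 40 min Hoechst staining and scanning imager measurement at 405 nm excitation.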
MCF10A rereplic – A quantitative high throughput screen for small molecules that induce DNA re-replication in MCF 10a normal breast cells. 2.9% of 350,000 active. Potency, µM (doses to about 46.1 µM), for the others: at the highest dose activity, positive = re-replication, most hits filed as activators. MCF 10A DNA re-replication, Hoechst nuclear intensity, 48 h; note: potency is the fitted concentration of half-maximal effect; % of control where 0% means no effect; nearly all actives have a fitted effect of over 50% in size
IL-1B inflam inh – qHTS for Inhibitors of Inflammasome Signaling: IL-1-beta AlphaLISA Primary Screen. THP-1 LPS/ATP IL-1B secretion, AlphaLISA, 16 h; active compounds read low. activity change, % at 57.5 µM. 4.7% of 360,000 active. AID 743279, 2014; in the data active = activity change below about -50%; inconclusive = mostly about -30% to -49%; note: % is set by controls: 0 for no effect and ±100 for the full control effect
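THP-1 cells pretreated 1 hr with compounds (up to 57.5 uM final), then stimulated with LPS (250 ng/mL final) plus ATP (1.25 mM final); secreted IL-1B measured by AlphaLISA after 16 hr, decreased signal indicating inhibition.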
KB-V1 cytotox – qHTS assay for MDR1-selective chemotherapeutics: Primary screen using the drug-selected MDR subline cells KB-V1; KB-V1 MDR cells viability, CellTiter-Glo, 72 h; Potency, µM (top dose mostly 46.1 µM), actives largely listed as cytotoxic; 3.4% of 400,000 active; note: potency is the fitted concentration of half-maximal effect; % is set by controls: 0 for no effect and ±100 for the full control effect; nearly all actives have a fitted effect of over 60% in size
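Cells of the MDR subline KB-V1 are plated, dosed with compound at multiple concentrations, and incubated 72 h at 37 degrees C; CellTiter-Glo is then added and luminescence read after 10 min.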
KB-3-1 cytotox – qHTS assay for MDR1-selective chemotherapeutics: Primary screen using the parental adenocarcinoma cell KB-3-1; Potency, µM (titrated, usually from 46.1 µM), actives largely listed as cytotoxic; AID 1347075, 2019; 1.4% of 400,000 active; KB-3-1 viability, CellTiter-Glo ATP luminescence, 72 h; note: potency is the fitted concentration of half-maximal effect; % is set by controls: 0 for no effect and ±100 for the full control effect; nearly all actives have a fitted effect of over 60% in size
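Parental KB-3-1 viability, qHTS format: 72 h compound exposure, 37 °C; CellTiter-Glo; media-only wells and DMSO plates as controls; concentration-effect fits on corrected data.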
Active calls of the source: *; [ ] = remark or other dose. Only some compounds are listed: those with a hit (about 9.9% of all), similar ones and a draw of the others. Unless noted, calls come from the whole dose curve; as a rule, active = well fitted curve in the direction sought with a large enough effect; inconclusive = small, poorly fitted or top-dose-only effect, or another doubt; inactive = no such curve, though single readings can be large; an effect the other way counts as inactive or inconclusive.

Results for C=CCN1C(=O)/C(=C2/Sc3ccc(OC)cc3N2C)SC1=Nc1cccc(O)c1 ?
SW480 rereplic: inconclusive; MCF10A rereplic: 5.8µM*; IL-1B inflam inh: -3.6; KB-V1 cytotox: inactive; KB-3-1 cytotox: inactive

How did CCOC(=O)N1CCN(C(=O)CSCc2ccc(C)cc2)CC1 do in these assays?
SW480 rereplic: 0.184µM*; MCF10A rereplic: -2.0%; IL-1B inflam inh: 0.0; KB-V1 cytotox: inactive; KB-3-1 cytotox: inactive

How did O=C1C=C(c2ccccc2)C(c2ccccc2)C1 (stereo not given) do in these assays?
SW480 rereplic: -4.8%; MCF10A rereplic: -1.4%; IL-1B inflam inh: 16.9; KB-V1 cytotox: inactive; KB-3-1 cytotox: inactive

How did Cc1ccc(C)c(N2CCN(C(=S)Nc3ccc4nc(N5CCOCC5)cc(C)c4c3)CC2)c1 do in these assays?
SW480 rereplic: inconclusive; MCF10A rereplic: 16.4µM*; IL-1B inflam inh: -0.3; KB-V1 cytotox: inconclusive; KB-3-1 cytotox: inactive

What do the screens show for `O=C(/C=C/c1ccc(O)c(O)c1)c1ccc(S(=O)(=O)N2CCCCCC2)cc1`?
SW480 rereplic: inconclusive; MCF10A rereplic: inconclusive; IL-1B inflam inh: -73.8*; KB-V1 cytotox: inactive; KB-3-1 cytotox: inactive

What do the screens show for `O=C(NC(Cc1ccc(O)cc1)C(=O)N=Nc1c(O)[nH]c2ccccc12)c1ccccc1` (stereo not given)?
SW480 rereplic: -3.5%; MCF10A rereplic: -0.1%; IL-1B inflam inh: -1.8; KB-V1 cytotox: inactive; KB-3-1 cytotox: inactive

How did COc1cc(/C=C2\SC(=Nc3ccccc3OC)NC2=O)ccc1O do in these assays?
SW480 rereplic: 20.6µM*; MCF10A rereplic: 8.2µM*; IL-1B inflam inh: -60.1*; KB-V1 cytotox: inconclusive; KB-3-1 cytotox: 18.4µM*

What do the screens show for `O=C(/C=C/c1cccc([N+](=O)[O-])c1)N1CCN(c2ccc(F)cc2)CC1`?
SW480 rereplic: 17.1%; MCF10A rereplic: 0.6%; IL-1B inflam inh: 0.2; KB-V1 cytotox: 20.6µM*; KB-3-1 cytotox: inactive

What do the screens show for `Cc1nc(N2CCC(C)CC2)c2oc3ccccc3c2n1`?
SW480 rereplic: -14.2%[9.22 µM]; MCF10A rereplic: inconclusive; IL-1B inflam inh: -15.3; KB-V1 cytotox: 20.6µM*; KB-3-1 cytotox: inconclusive

How did NC(=NCCc1ccccc1)NS(=O)(=O)c1cccs1 do in these assays?
SW480 rereplic: 0.3%; MCF10A rereplic: 2.5%; IL-1B inflam inh: 11.2; KB-V1 cytotox: inactive; KB-3-1 cytotox: inactive

Results for CCOC(=O)[C@]12CCC=C1N(Cc1ccc3c(c1)OCO3)C(=O)[C@H](CC(=O)NCc1cccs1)C2 ?
IL-1B inflam inh: -7.5; KB-V1 cytotox: inconclusive; KB-3-1 cytotox: inactive

What do the screens show for `O=C(COc1cccc2c1CCN(Cc1ccccc1)C2=O)N1CCCCC1`?
SW480 rereplic: inconclusive; MCF10A rereplic: inconclusive; IL-1B inflam inh: -10.4; KB-V1 cytotox: inconclusive; KB-3-1 cytotox: inactive

How did CCCN(CCC)C(=O)C1CCCN(S(=O)(=O)c2ccc3c(c2)oc(=O)n3C)C1 (stereo not given) do in these assays?
SW480 rereplic: 0.4%; MCF10A rereplic: -4.0%; IL-1B inflam inh: 16.4; KB-V1 cytotox: inactive; KB-3-1 cytotox: inactive

Results for O=C(Cn1nnc(-c2ccccc2NC(=O)c2ccco2)n1)Nc1ccccc1 ?
SW480 rereplic: inconclusive; MCF10A rereplic: inconclusive; IL-1B inflam inh: 33.3; KB-V1 cytotox: inactive; KB-3-1 cytotox: inactive

How did CCN(CC)CCOC(=O)c1c(C)oc2ccc(OC)cc12 do in these assays?
SW480 rereplic: -1.6%; MCF10A rereplic: 9.6%; IL-1B inflam inh: -85.6*; KB-V1 cytotox: inactive; KB-3-1 cytotox: inactive

Results for COCCNCC(=O)Nc1ccc(C)c(S(=O)(=O)N2CCCCC2)c1 ?
SW480 rereplic: 2.7%; MCF10A rereplic: -46.8%; IL-1B inflam inh: 14.2; KB-V1 cytotox: inconclusive; KB-3-1 cytotox: inactive

Results for c1ccc2c(c1)OCc1cn[nH]c1-2 ?
SW480 rereplic: inconclusive; MCF10A rereplic: 9.3%; IL-1B inflam inh: 4.7; KB-V1 cytotox: inactive; KB-3-1 cytotox: inactive

How did O=c1cc(-c2ccccc2)c2ccc3c(c2o1)CN(Cc1cccc(Cl)c1)CO3 do in these assays?
KB-V1 cytotox: inactive; KB-3-1 cytotox: inactive

How did COc1ccc(C)c2sc(N(CCCN(C)C)C(=O)CS(=O)(=O)c3ccc(F)cc3)nc12 do in these assays?
SW480 rereplic: -20.1%; MCF10A rereplic: 3.66µM*; IL-1B inflam inh: inconclusive; KB-V1 cytotox: inactive; KB-3-1 cytotox: inactive

What do the screens show for `COc1ccc(N2CCn3c2nc2c3c(=O)n(CCCc3ccccc3)c(=O)n2C)c(OC)c1`?
SW480 rereplic: 0.3%; MCF10A rereplic: 9.9%; IL-1B inflam inh: -22.1; KB-V1 cytotox: 9.2µM*; KB-3-1 cytotox: inconclusive

How did NC(=O)c1ccc2c(=O)n3c(-c4cc(Cl)c(N)c(Cl)c4)csc3nc2c1 do in these assays?
SW480 rereplic: 29.9%; MCF10A rereplic: inconclusive; IL-1B inflam inh: -23.5; KB-V1 cytotox: inactive; KB-3-1 cytotox: 23.1µM*

How did CCOc1ccccc1N(CC(=O)NC(C)(C)C)C(=O)Cn1nnc(-c2ccc(C)o2)n1 do in these assays?
SW480 rereplic: -6.5%; MCF10A rereplic: -2.1%; IL-1B inflam inh: 0.0; KB-V1 cytotox: 2.91µM*; KB-3-1 cytotox: inactive

Results for O=C(NC1CCCCC1)c1cc2nc(-c3ccco3)cc(C(F)(F)F)n2n1 ?
SW480 rereplic: 15.0%; MCF10A rereplic: -2.8%; IL-1B inflam inh: -6.4; KB-V1 cytotox: inconclusive; KB-3-1 cytotox: inactive

Results for O=C(Cc1nc2ccccc2[nH]1)c1ccc(Br)cc1 ?
SW480 rereplic: inconclusive; MCF10A rereplic: inconclusive; IL-1B inflam inh: -60.4*; KB-V1 cytotox: inactive; KB-3-1 cytotox: inactive

How did Cc1cc(Nc2cccc(Br)c2)n2c(nc3ccccc32)c1C#N do in these assays?
KB-V1 cytotox: inconclusive; KB-3-1 cytotox: 8.2µM*

How did CC(C)C(c1nnnn1C1CCCCC1)N1CCc2ccccc2C1 (stereo not given) do in these assays?
SW480 rereplic: 10.7%; MCF10A rereplic: 1.9%; IL-1B inflam inh: -78.5*; KB-V1 cytotox: inconclusive; KB-3-1 cytotox: inactive

What do the screens show for `O=C(C=Cc1ccccc1Cl)c1ccccc1`?
SW480 rereplic: inconclusive; MCF10A rereplic: inconclusive; IL-1B inflam inh: -11.2; KB-V1 cytotox: inactive; KB-3-1 cytotox: inactive

How did CCc1ccc(OCCn2cccn2)cc1 do in these assays?
SW480 rereplic: -4.1%; MCF10A rereplic: 12.8%; IL-1B inflam inh: -18.9; KB-V1 cytotox: inactive; KB-3-1 cytotox: inactive
